# The campaign covered roughly 370,000 compounds. About 3,700 (1%) were called active.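 The calls were made as follows: active = activation above the mean over all tested compounds plus 3 SD (cut at about 0.9% in these data); inactive = the rest.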 Many of the other results were omitted from the sample, so actives are more common in it than they were.
# Test system: Nuclear hormone receptor DAF-12 (Strongyloides stercoralis)
# Assay: S. stercoralis DAF-12 nuclear receptor activators, primary screen, cell-based, luminescence, HEK293, GRIP1 co-expression, lit1-tk-luc (AID 652126);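 also: 0% = DMSO-only wells and 100% = 3 µM delta7-dafachronic acid wells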
# Details: HEK293 ssDAF-12/GRIP1 lit1-tk-luc reporter, at 6.8 µM, hits give high values, % of 3 µM dafachronic acid response
row,Compound,activation
1,Cc1nc2ccc(C(=O)N3CCSCC3)cc2s1,-1.17% (inactive)
2,Fc1ccc(-c2nnc(CSc3nnc(-c4ccc5c(c4)OCO5)o3)o2)cc1,-1.18% (inactive)
3,Fc1ccc2cnc(-c3ccccc3)cc2c1,0.89% (inactive)
4,O=C(Nc1ccn(Cc2ccccc2)n1)c1n[nH]c([N+](=O)[O-])c1Cl,1.07% (active)
5,CCOC(=O)/C=C/c1ccccc1O,-1.38% (inactive)
6,CCN(CC)C(=O)CC[C@@H]1CC[C@]2(CCCN(S(=O)(=O)C3CCCCC3)C2)O1,-1.11% (inactive)
7,COc1ccc(-n2c(SCC(=O)OC(C)C)nnc2-c2ccccn2)cc1,-1.58% (inactive)
8,CN(Cc1c(F)cccc1Cl)C(=O)CNC(=O)c1ccc2c(c1)OCO2,-0.2% (inactive)
9,COc1ccccc1C(=O)COC(=O)CSCC(=O)Nc1cc(C)on1,1.36% (active)
10,C=CCn1c(SCC(=O)Nc2ccc(NC(C)=O)cc2)nc2sc(C)c(C)c2c1=O,-1.09% (inactive)
11,Cc1ccc(NC(=O)Cc2cccc(F)c2)c(S(=O)(=O)N2CCOCC2)c1,-0.55% (inactive)
12,Cc1ccccc1NC(=O)COC(=O)c1ccc(Sc2ncn[nH]2)c([N+](=O)[O-])c1,-1.78% (inactive)
13,Cn1c(=O)c(C(=O)Nc2ncccn2)c(O)c2ccccc21,2.21% (active)
14,CC(CCN1CCC(C(O)(c2ccccc2)c2ccccc2)CC1)Oc1ccc([N+](=O)[O-])cc1Cl (stereo unspecified),-0.24% (inactive)
15,C=CCN1C(C(=O)OC)CN(Cc2cn(Cc3ccccc3)nn2)CCS1(=O)=O (stereo unspecified),-1.67% (inactive)
16,CN(Cc1ccc(F)cc1)C(=O)COc1ccc2ccccc2c1,-0.45% (inactive)
17,COc1cccc(NC(=O)c2cc(S(=O)(=O)N3CCc4ccccc43)cn2C)c1,-1.71% (inactive)
18,Cc1ccc(-n2c(COc3ccccc3)nnc2SCC(=O)Nc2ccc3c(c2)OCCO3)cc1,-1.43% (inactive)
19,COc1ccc(C(=O)O)cc1S(=O)(=O)NC1CCN(Cc2ccccc2)CC1,-1.42% (inactive)
20,COC(=O)[C@H](C(C)C)N(CCc1cn(Cc2ccccc2)nn1)S(=O)(=O)c1ccc(F)cc1Br,-1.33% (inactive)
21,N#Cc1c(NC(=O)C2CCCO2)sc2c1CCCCC2 (stereo unspecified),2.81% (active)
22,CCC(=O)Nc1ccc2c(c1)C(=O)N(C)[C@H]1CC[C@H](CC(=O)NCCOC)O[C@@H]1CO2,-1.05% (inactive)
23,Cc1cc(C)nc(Nc2n[nH]c(-c3ccccc3N)n2)n1,1.05% (active)
24,CC(C)c1ccc(N(C(=O)c2ccco2)C(C(=O)NC2CCCC2)c2cccnc2)cc1 (stereo unspecified),-0.62% (inactive)
25,CC(C)C(C#CC1CC1)N(Cc1ccc2c(c1)OCO2)C(N)=NC(=O)/C=C/c1cccc(C(F)(F)F)c1 (stereo unspecified),-1.84% (inactive)
26,Cc1nnc(-c2ccc(Oc3ccc(C)c(C)c3)c([N+](=O)[O-])c2)o1,-0.81% (inactive)

# Source: PubChem BioAssay AID652126 (The Scripps Research Institute Molecular Screening Center, 2013)
